Assay [1] can be described thus: Nuclear factor erythroid 2-related factor 2/antioxidant responsive element (Nrf2/ARE) small molecule agonists: qHTS cell viability counter screen in human keratinocytes (AID 1919968; active means well fitted curve in the direction sought with a large enough effect in the repeat runs; an effect the other way counts as inactive or inconclusive; further: nearly all actives have a fitted effect of over 55% in size). In short, it runs like this:
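CellTiter-Fluor fluorescence, read 1 h after reagent, gave viability in the same wells as the ARE-luciferase assay. KeratinoSens cells (1,500/well) had 23 h compound exposure at 37 C/5% CO2 following 5 h plating.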
On the technique in general: qHTS replaces the single test concentration by a dilution series.

Assay [2] is described as follows: Nuclear factor erythroid 2-related factor 2/antioxidant responsive element (Nrf2/ARE) small molecule agonists: luciferase reporter gene qHTS assay in human keratinocytes (AID 1919969). Further: nearly all actives have a fitted effect of over 35% in size. For orientation: Reporter assays use an easily measured gene product as a stand-in for the process of interest.
For assay [3], the target named is Gonadotropin-releasing hormone receptor (Homo sapiens) (UniProt P30968). Description: Human gonadotropin-releasing hormone receptor (GnRHR) small molecule agonists, calcium flux assay in GnRHR-HEK293 cells (AID 1920063). Further: nearly all actives have a fitted effect of over 35% in size. The method, boiled down: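 Agonist mode: compounds at 15 concentrations, in triplicate, went onto calcium dye-loaded GnRHR-HEK293 cells. Intracellular calcium was then followed as 480/540 nm fluorescence at 1 s intervals over 3 min.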
Sequence of Gonadotropin-releasing hormone receptor (Homo sapiens) (P30968 whole entry, looked up): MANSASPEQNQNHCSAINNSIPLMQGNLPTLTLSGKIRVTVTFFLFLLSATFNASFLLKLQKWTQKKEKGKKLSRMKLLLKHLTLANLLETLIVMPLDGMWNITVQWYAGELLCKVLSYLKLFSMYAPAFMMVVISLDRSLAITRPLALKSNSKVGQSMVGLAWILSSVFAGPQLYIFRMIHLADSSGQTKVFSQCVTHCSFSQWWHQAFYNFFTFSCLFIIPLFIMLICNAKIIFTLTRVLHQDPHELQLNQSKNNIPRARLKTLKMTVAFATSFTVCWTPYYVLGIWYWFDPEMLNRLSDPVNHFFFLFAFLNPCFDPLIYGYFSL
(A change in cytosolic calcium serves as a functional read-out for many receptors and channels.)

Assay [4] deals with KiSS-1 receptor (Homo sapiens) (UniProt Q969F8). Description: Human kisspeptin (KISS1R) small molecule agonists, calcium flux assay in KISS1R-HEK293 cells (AID 1920064; active means well fitted curve in the direction sought with a large enough effect in the repeat runs; an effect the other way counts as inactive or inconclusive). The method, boiled down: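 Agonist mode: intracellular calcium rise tracked at 1 s intervals over 3 min (480/540 nm) immediately after compound addition to dye-loaded KISS1R-HEK293 stable cells. Each compound tested at 15 concentrations in triplicate.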
Sequence of KiSS-1 receptor (Homo sapiens) (Q969F8 whole entry, looked up): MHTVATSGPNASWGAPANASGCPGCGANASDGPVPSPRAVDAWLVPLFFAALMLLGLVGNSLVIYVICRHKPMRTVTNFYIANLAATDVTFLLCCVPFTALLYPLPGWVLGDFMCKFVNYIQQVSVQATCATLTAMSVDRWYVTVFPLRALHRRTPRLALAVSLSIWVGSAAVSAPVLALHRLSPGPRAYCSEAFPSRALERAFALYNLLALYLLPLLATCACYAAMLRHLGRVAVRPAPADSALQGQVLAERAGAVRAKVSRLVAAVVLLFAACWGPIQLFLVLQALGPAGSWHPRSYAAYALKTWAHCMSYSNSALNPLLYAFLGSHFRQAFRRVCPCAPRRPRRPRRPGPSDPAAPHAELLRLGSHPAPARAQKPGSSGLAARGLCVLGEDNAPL

Assay [5] in a line: G protein-coupled receptor (GPCR) small molecule agonists, calcium flux assay: HEK293 wild type cell line counter screen (AID 1920065). The method, boiled down: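 Calcium flux counter screen: compound added in agonist mode at 15 concentrations in triplicate to dye-loaded parental HEK293 cells. Fluorescence (480/540) read kinetically for 3 min; ATP served as positive control.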

Assay [6] can be described thus: p53 small molecule agonists, cell-based qHTS assay with human liver microsomes (AID 1963577).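 Further: p53 response element beta-lactamase reporter cells with liver microsomes plus NADPH.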 The method, boiled down:
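Metabolically competent format: test substances, human liver microsomes and NADPH (both 0.5 mg/mL final) incubated with p53RE-bla cells 16 h at 37 C. Beta-lactamase reporter signal then quantified by fluorescence.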

A short description of assay [7]: p53 small molecule agonists, cell-based qHTS assay with rat liver microsomes (AID 1963578). In short, it runs like this: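 Each plate received p53RE-bla cells, then compound, then rat liver microsomes and NADPH (both 0.5 mg/mL final). Plates were held 16 h at 37 C, and beta-lactamase activity was detected with LiveBLAzer over 2 h.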
Assay [8] is described as follows: p53 small molecule agonists, cell-based qHTS assay with human liver microsomes: qHTS cell viability counter screen (AID 1963579). Further: nearly all actives have a fitted effect of over 45% in size. In short, it runs like this:
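Tox21 library compounds, delivered from DMSO stocks, were tested on p53RE-bla cells together with 0.5 mg/mL human liver microsomes and 0.5 mg/mL NADPH (final) over 16 h at 37 C; CellTiter-Glo luminescence served as the cytotoxicity measure.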

Assay [9] in a line: p53 small molecule agonists, cell-based qHTS assay with rat liver microsomes: qHTS cell viability counter screen (AID 1963580). Further: nearly all actives have a fitted effect of over 45% in size. In short, it runs like this: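 Counter screen for cytotoxicity under metabolic activation: rat liver microsomes and NADPH, 0.5 mg/mL final each, added with compounds to p53RE-bla HCT-116 cells; 16 h at 37 C, then ATP luminescence read.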
Assay [10] is described as follows: p53 small molecule agonists, cell-based qHTS assay: qHTS cell viability counter screen (AID 1963581). Further: nearly all actives have a fitted effect of over 45% in size. The method, boiled down: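 Counter screen read by CellTiter-Glo luminescence (ATP content, 30 min at room temperature), run in the same wells as the beta-lactamase reporter read. HCT-116 p53RE-bla cells saw compounds for 16 h at 37 C.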
Assay [11] is described as follows: p53 small molecule agonists, cell-based qHTS assay (AID 1963582; active means well fitted activation curve with a large enough effect in the signal ratio in the repeat runs, not every such curve was filed as active; the % refers to the signal ratio). In short, it runs like this: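 Read-out is beta-lactamase FRET fluorescence after 2 h at room temperature with LiveBLAzer B/G substrate. p53 response element-bla cells were treated 16 h at 37 C with compounds in DMSO, added 5 h after seeding.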
The target in assay [12] is 5-hydroxytryptamine receptor 2A (Homo sapiens) (UniProt P28223). Description: 5-hydroxytryptamine receptor 2A (HTR2A) small molecule agonists, cell-based qHTS assay (AID 1963587). Further: nearly all actives have a fitted effect of over 30% in size. The method, boiled down: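 HTR2A-CHO cells, plated 18 h at 37 C/5% CO2, dye-loaded 1 h at 37 C; compounds in DMSO added by pin tool (agonist mode). Intracellular calcium flux read as kinetic fluorescence on FDSS over 2 min at 1 s intervals.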
Sequence of 5-hydroxytryptamine receptor 2A (Homo sapiens) (P28223 whole entry, looked up): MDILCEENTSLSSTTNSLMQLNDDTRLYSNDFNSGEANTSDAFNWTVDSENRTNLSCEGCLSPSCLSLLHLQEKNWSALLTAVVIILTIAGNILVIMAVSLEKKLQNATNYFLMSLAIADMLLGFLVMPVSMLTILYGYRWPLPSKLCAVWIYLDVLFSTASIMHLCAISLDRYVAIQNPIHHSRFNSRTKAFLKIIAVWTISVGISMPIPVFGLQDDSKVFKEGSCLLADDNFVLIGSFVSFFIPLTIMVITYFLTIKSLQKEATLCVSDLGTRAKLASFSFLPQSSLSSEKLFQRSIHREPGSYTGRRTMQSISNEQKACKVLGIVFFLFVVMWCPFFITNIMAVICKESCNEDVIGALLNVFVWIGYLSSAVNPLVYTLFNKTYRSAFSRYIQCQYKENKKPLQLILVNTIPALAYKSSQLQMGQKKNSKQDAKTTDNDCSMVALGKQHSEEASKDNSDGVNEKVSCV

The target in assay [13] is Muscarinic acetylcholine receptor M1 (Homo sapiens) (UniProt P11229). Description: Cholinergic receptor muscarinic 1 (CHRM1) small molecule antagonists, cell-based qHTS assay (AID 1963588). Further: nearly all actives have a fitted effect of over 40% in size. Further: potency means the concentration at half of the fitted maximal effect. The method, boiled down: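 Compounds were tested at 15 concentrations in three independent runs. Dye-loaded CHRM1-CHO cells were exposed 5 min at room temperature before stimulation by acetylcholine added at 50nM. Intracellular calcium was read kinetically on FDSS for 3 min.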
Sequence of Muscarinic acetylcholine receptor M1 (Homo sapiens) (P11229 whole entry, looked up): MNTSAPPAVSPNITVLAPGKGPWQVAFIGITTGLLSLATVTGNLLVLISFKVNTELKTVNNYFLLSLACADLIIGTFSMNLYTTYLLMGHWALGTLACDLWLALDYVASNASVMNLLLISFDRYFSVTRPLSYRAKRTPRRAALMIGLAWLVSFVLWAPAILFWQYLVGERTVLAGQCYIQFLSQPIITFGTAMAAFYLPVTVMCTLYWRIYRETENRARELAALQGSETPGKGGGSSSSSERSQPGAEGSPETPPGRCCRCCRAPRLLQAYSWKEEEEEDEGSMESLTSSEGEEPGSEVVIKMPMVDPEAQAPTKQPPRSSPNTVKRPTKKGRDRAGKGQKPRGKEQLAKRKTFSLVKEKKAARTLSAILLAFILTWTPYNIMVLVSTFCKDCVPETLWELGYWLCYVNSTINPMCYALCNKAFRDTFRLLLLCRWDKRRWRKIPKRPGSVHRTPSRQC

For assay [14] the target is unchanged. Description: Cholinergic receptor muscarinic 1 (CHRM1) small molecule agonists, cell-based qHTS assay (AID 1963589). Further: nearly all actives have a fitted effect of over 35% in size. The method, boiled down:
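Agonist-mode calcium-flux screen: compounds at 15 concentrations, three independent runs, were pin-transferred onto dye-loaded human CHRM1-CHO cells. Fluorescence was then recorded kinetically every second over minutes.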

Assay [15] is described as follows: cAMP Responsive Elements (CRE) small molecule agonists, cell-based qHTS assay (AID 1963590). The method, boiled down:
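Agonist mode: compound added to CRE-bla HEK 293T cells (2,000/well, 18 h after plating) for 3 h at 37 C/5% CO2. Reporter activity detected via FRET beta-lactamase substrate, 2 h room-temperature loading.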

A short description of assay [16]: cAMP Responsive Elements (CRE) small molecule antagonists, cell-based qHTS assay (AID 1963591; active means well fitted inhibition curve with a large enough effect in the signal ratio in the repeat runs, not every such curve was filed as active; the % refers to the signal ratio). The method, boiled down: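 Antagonist mode: compounds are added alongside the adenylyl cyclase activator NKH477 (0.25 uM final) to CRE-bla HEK293T cells for 3 h. LiveBLAzer FRET substrate, 2 h at room temperature, reports bla expression.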
In assay [17] the target is Beta-2 adrenergic receptor (Homo sapiens) (UniProt P07550). Description: Adrenergic beta2 receptor (ADRB2) small molecule antagonists, cell-based qHTS assay (AID 1963592). Further: series mostly up to about 92 µM; nearly all actives have a fitted effect of over 50% in size. In short, it runs like this: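 Assay format: CHO-ADRB2 cells, 18-20hr seeding at 37C/5% CO2, then compound plus 1nM isoproterenol agonist mix for 0.5hr RT. Homogeneous time-resolved fluorescence cAMP detection after 1hr, expressed as 665/615 nm ratio.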
Sequence of Beta-2 adrenergic receptor (Homo sapiens) (P07550 whole entry, looked up): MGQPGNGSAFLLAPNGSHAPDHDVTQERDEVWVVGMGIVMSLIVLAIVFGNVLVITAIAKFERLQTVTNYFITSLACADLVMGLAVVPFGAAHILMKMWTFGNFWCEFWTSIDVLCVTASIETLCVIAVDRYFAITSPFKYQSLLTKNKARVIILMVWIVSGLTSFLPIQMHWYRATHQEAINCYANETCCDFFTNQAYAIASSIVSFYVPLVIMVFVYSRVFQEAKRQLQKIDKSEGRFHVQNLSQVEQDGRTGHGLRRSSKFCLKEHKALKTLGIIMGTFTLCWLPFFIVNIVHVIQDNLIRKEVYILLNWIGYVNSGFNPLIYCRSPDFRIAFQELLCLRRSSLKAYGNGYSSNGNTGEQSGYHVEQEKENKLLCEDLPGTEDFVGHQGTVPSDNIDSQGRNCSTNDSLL

The target of assay [18] is D(2) dopamine receptor (Homo sapiens) (UniProt P14416). Description: Dopamine D2 receptor (DRD2) small molecule agonists, cell-based qHTS assay (AID 1963594). Further: nearly all actives have a fitted effect of over 35% in size. In short, it runs like this:
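HEK293 cells stably expressing DRD2 were cultured 24 h at 37 C, then given Ro20-1724 (0.1 mM final) and compounds for 10 min at room temperature. NKH477 (200nM) was then added for 30 min. cAMP was read by HTRF.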

Assay [19] has the same target. Description: Dopamine D2 receptor (DRD2) small molecule antagonists, cell-based qHTS assay (AID 1963595; active means well fitted inhibition curve with a large enough effect in the signal ratio in the repeat runs, with a control signal flat; the % refers to the signal ratio; further: potency means the concentration at half of the fitted maximal effect). In short, it runs like this: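 HEK293 cells stably expressing DRD2 were preincubated with 0.1 mM Ro20-1724, then with compound for 10 min at room temperature. Cells were stimulated with 200 nM NKH477 plus 12 nM quinpirole for 30 min, and cAMP was read by HTRF.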

Assay [20] deals with Beta-2 adrenergic receptor (Homo sapiens) (UniProt P07550). Description: Adrenergic beta2 receptor (ADRB2) small molecule agonists, cell-based qHTS assay (AID 1963593).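 Further: CHO cells stably overexpressing human ADRB2.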 The method, boiled down:
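CHO cells stably over-expressing ADRB2 were plated overnight at 37C, then dosed with compounds plus a stimulation mix containing 100uM IBMX and 25uM Ro-20-1724 for 0.5hr at room temperature. cAMP was measured by HTRF competition, 1hr.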

Unmarked numbers belong to inactive results. Results filed as inconclusive are left out. The source made the active and inactive calls. Unless noted, the call rests on the fitted dose curve.
On the % scale 0 is the no-effect control and ±100 the full control effect.

Sequence of D(2) dopamine receptor (Homo sapiens) (P14416 whole entry, looked up): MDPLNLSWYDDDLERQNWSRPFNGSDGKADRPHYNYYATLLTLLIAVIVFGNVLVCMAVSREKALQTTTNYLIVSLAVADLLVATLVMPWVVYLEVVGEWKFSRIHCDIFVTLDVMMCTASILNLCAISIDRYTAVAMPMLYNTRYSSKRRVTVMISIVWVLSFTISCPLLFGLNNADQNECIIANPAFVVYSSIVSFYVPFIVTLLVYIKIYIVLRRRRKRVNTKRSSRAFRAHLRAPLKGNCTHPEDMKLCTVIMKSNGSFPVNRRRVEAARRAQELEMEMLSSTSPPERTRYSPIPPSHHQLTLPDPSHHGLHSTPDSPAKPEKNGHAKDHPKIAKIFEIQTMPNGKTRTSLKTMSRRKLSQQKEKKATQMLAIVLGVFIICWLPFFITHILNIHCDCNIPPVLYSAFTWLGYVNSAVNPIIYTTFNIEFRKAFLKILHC

In the case of `CC[N+]1(CC)CCC(=C(c2ccccc2)c2ccccc2)C1C` (configuration not stated), the Potency result in assay [1], in [2], in assay [3], in [6], in assay [7] and in [8] was “inactive” throughout. In addition, the Potency entry in assay [9], in assay [10], in [11], in assay [12], in assay [14] and in [15] was “inactive” throughout. In addition, the Potency result in [16], in assay [17] and in assay [18] was “inactive” each time. Further, the result in assay [4] and in [5] was inactive. In addition, in [13], the Potency is 25.9 nM (active).

Regarding `C=CCc1ccccc1OCC(O)CNC(C)C` (configuration not stated), the Potency result in assay [1], in assay [2], in assay [3], in [6], in assay [7] and in assay [8] was “inactive” in each case. The Potency entry in assay [9], in assay [10], in assay [11], in [12], in assay [13] and in [14] was “inactive” in each case. Further, the Potency entry in [15], in assay [16], in assay [18] and in [19] was “inactive” throughout. The outcome in assay [4] and in assay [5] was inactive.

As to `C=CCSCC1Nc2cc(Cl)c(S(N)(=O)=O)cc2S(=O)(=O)N1` (configuration not stated), the Potency entry in assay [1], in assay [2], in assay [3], in assay [6], in assay [7] and in assay [8] was “inactive” in each case. The Potency result in assay [9], in assay [10], in assay [11], in assay [12], in assay [13] and in assay [14] was “inactive” in each case. The Potency result in assay [15], in assay [16], in [17], in assay [18] and in assay [19] was “inactive” each time. In addition, the result in assay [4] and in [5] was inactive.

For the compound `NNc1nnc(NN)c2ccccc12`, the Potency result in [1], in assay [2], in [3], in [6], in assay [7] and in assay [8] was “inactive” in each case. In addition, the Potency entry in [9], in assay [10], in assay [11], in assay [12], in assay [13] and in [14] was “inactive” in each case. In addition, the Potency entry in [15], in [16], in assay [20], in [18] and in [19] was “inactive” throughout. For the same compound, the result in assay [4] and in assay [5] was inactive.

`CCOC(=O)[C@H](O)[C@@H](O)C(=O)OCC`: the Potency entry in assay [1], in assay [2], in assay [3], in assay [6], in assay [7] and in assay [8] was “inactive” each time. Moreover, the Potency entry in [9], in assay [10], in assay [11], in [12], in assay [13] and in assay [14] was “inactive” throughout. For the same compound, the Potency result in [15], in assay [16], in assay [17], in assay [20], in assay [18] and in assay [19] was “inactive” throughout. Further, the outcome in [4] and in assay [5] was inactive.

Regarding `CCN(CC)CCNC(=O)c1cc(Br)c(N)cc1OC`, the Potency entry in assay [1], in assay [2], in assay [3], in assay [6], in assay [7] and in [8] was “inactive” throughout. The Potency entry in assay [9], in assay [10], in assay [11], in assay [12], in [13] and in [14] was “inactive” in each case. For the same compound, the Potency entry in assay [15], in assay [17], in assay [20] and in assay [18] was “inactive” each time. For the same compound, the result in [4] and in [5] was inactive. In addition, in assay [19], the Potency is 376 nM (active).

`O=C(O)CNCC(=O)O`: the activity change, negative = cytotoxicity in assay [1] was 0.812% [at 8.39 µM]; in assay [8] it was -6.14% [at 5.99 µM]; in [9] it was 8.22% [at 5.99 µM]; in [10], -13% [at 5.99 µM]. In addition, the activity, positive = activation in assay [2] is -2.08% [at 8.39 µM]. Moreover, the activity change in assay [3] is 0.0589% [at 5.22 µM, stronger effect = higher value]. Also, the activation was 0.594% [at 6.97 µM] in assay [4]; 0.144% [at 5.23 µM] in [5]; 0.261% [at 5.99 µM] in assay [6]; 0.304% [at 5.99 µM] in assay [7]; 0.447% [at 5.99 µM] in assay [11]; -1.98% [at 7.02 µM] in assay [12]. In addition, the activation in assay [14] is 0.803% [at 6.97 µM]; in assay [15] it was -0.186% [at 8.39 µM]; in assay [18] it was -0.477% [at 8.39 µM]. Besides, the activity, negative = inhibition in assay [13] is -11.9% [at 5.58 µM]. Further, the values for the activity change, negative = inhibition in assay [16], in assay [17] and in [19] were 0.325% [at 8.39 µM], -7.9% [at 8.39 µM] and -7.14% [at 8.38 µM], respectively.

The record behind these values is PubChem BioAssay (Tox21).
